# The list is not random: actives were taken first. Their share in the collection is about 4.7%.
# TGFb SMAD3 inh = inhibitors of TGF-b signaling; HepG2 CAGA-GFP TGF-b/SMAD3 reporter, GFP fluorescence, 18 h; TGF-beta stimulated, 500 pg/mL final; Potency, µM (titrated, usually from 46.1 µM), for the others: at the highest dose activity, negative = inhibition, usual class: inhibitors; 410,000 tested, 1.2% active; also: potency is read from the fitted curve at half-maximal effect; % is scaled to controls: 0 for no effect and ±100 for the full control effect; nearly all actives have a fitted effect of over 65% in size
#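 Smad-responsive CAGA-GFP expression was quantified in HEPG2 cells exposed to compounds and 500 pg/mL final TGF-beta for 18 h at 37 degrees C; unstimulated wells defined full inhibition.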
# DRD3 antagonist = blocks the human D3 dopamine receptor; D3R cells, DiscoveRx beta-arrestin luminescence, antagonist mode; hits give low values; max response, negative = inhibition, %; 360,000 tested, 2.5% active; in the data active = max response below about -50%; inconclusive = no clear call, values can overlap the other calls; also: % is scaled to controls: 0 for no effect and ±100 for the full control effect
# Target sequence (P35462 whole entry, looked up): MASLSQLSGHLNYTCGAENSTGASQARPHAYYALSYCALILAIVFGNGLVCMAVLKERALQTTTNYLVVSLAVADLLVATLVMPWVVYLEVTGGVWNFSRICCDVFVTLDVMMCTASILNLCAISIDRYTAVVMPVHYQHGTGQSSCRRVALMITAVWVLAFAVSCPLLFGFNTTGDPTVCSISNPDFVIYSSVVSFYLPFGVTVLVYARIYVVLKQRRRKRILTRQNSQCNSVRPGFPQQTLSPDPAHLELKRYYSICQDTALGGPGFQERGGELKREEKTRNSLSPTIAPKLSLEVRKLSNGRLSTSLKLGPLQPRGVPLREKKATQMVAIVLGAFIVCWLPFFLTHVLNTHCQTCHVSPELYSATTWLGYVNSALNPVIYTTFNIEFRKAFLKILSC
#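 Cells plated overnight at 1500 cells/well, then exposed to library compounds with dopamine controls for 90 minutes at 37 degrees C. DiscoveRx reagent added for 30–60 minutes at room temperature; luminescence read, quantitative HTS format.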
# ATXN viability = reduces viability in counter-screen for ATXN expression inhibitors | S2 cells (HEK-293 line with an ATXN2-luciferase reporter) viability, CellTiter-Fluor protease fluorescence, 24 h | Potency, µM (titrated, usually from 56.7 µM), actives largely listed as cytotoxic | 400,000 tested, 0.49% active | AID 651635; also: potency is read from the fitted curve at half-maximal effect; nearly all actives have a fitted effect of over 40% in size
# ATXN2 expr inh = ATXN2 expression inhibition; HEK-293 ATXN2-luciferase reporter, luminescence, 24 h; Potency, µM (highest dose often 57 µM), inactives show at the highest dose activity change, negative = inhibition, usual class: inhibitors; 360,000 tested, 0.72% active; AID 1745845; also: potency is read from the fitted curve at half-maximal effect; % is scaled to controls: 0 for no effect and ±100 for the full control effect; nearly all actives have a fitted effect of over 55% in size
#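 qHTS (up to 57 uM final) was run with 24 h compound exposure of reporter cells at 37 °C. Each well was multiplexed: SteadyGlo luminescence measured ATXN2-luciferase expression after a fluorogenic Gly-Phe-AFC viability readout (25 uM final).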
# HepG2 tox = HepG2 cytotoxicity, counter-screen for TGF-b inhibitors | HepG2 CAGA-GFP viability, ATP luminescence, 18 h | Potency, µM (series often up to 46.1 µM), for inactives: at the top dose activity change, negative = cytotoxicity, usual class: cytotoxic | 410,000 tested, 0.76% active | AID 588856; also: potency is read from the fitted curve at half-maximal effect
#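 CellTiter-Glo luminescence gave cytotoxicity after 18 hours at 37 degrees C. The cells were HepG2 CAGA-GFP in 1% FBS DMEM, stimulated with 500 pg/mL TGF-beta after compound addition. %Activity was normalised to no-cell wells (complete cell-killing) and DMSO (no toxicity), and curves were fitted and classified.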
# DRD3 agonist = D3 dopamine receptor (human) agonism. P35462. D3R DiscoveRx beta-arrestin cells, luminescence, 90 min. max activation, %. 410,000 tested, 0.58% active; in the data active = max activation above about 30%; also: 0% is about no effect
#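 Agonist mode: compounds and dopamine controls were applied to plated cells for 90 min at 37 degrees C after an overnight attachment at 1500 cells/well. Luminescent read-out followed 30 - 60 minutes at room temperature with DiscoveRx detection reagent.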
# Starred values were filed as active, the others as inactive; i = inactive; ? = inconclusive; · = not tested or not shown; ! = not active in a repeat. Unless noted, calls follow the shape of the dose curve; as a rule, active = well fitted curve in the direction sought with a large enough effect; inconclusive = small, poorly fitted or top-dose-only effect, or another doubt; inactive = no such curve, though single readings can be large; an effect the other way counts as inactive or inconclusive.
SMILES,TGFb SMAD3 inh,DRD3 antagonist,ATXN viability,ATXN2 expr inh,HepG2 tox,DRD3 agonist
COc1ccc(NC(=O)c2oc3ccccc3c2NC(=O)COc2ccc(C(C)C)cc2)c(OC)c1,-10%,·,i,1%,-10%,-6
COc1ccc(NS(=O)(=O)c2ccc(-c3cnc(C4CC4)o3)cc2)cc1OC,-31%,-2,i,·,-22%,-1
O=C(CN(c1ccc(Cl)c(C(F)(F)F)c1)S(=O)(=O)c1ccccc1)N/N=C/c1cccc2c1OCCO2,?,-63*,i,?,2%,-9
CCN(CC)S(=O)(=O)c1ccc(Cl)c(C(=O)Oc2cccnc2)c1,-17%,-11,i,1%,3%,0
CCN(CC)S(=O)(=O)c1ccc(Cl)c(C(=O)NC2CCN(Cc3ccccc3)CC2)c1,?,-65*,i,-2%,-3%,-6
C#Cc1cccc(Nc2nc(NCCOC)nc3ccsc23)c1,-21%,71,?,?,-28%,2
O=C(CN1CCC(n2nnc3cc(F)ccc32)CC1)NCCc1ccccc1,11%,-27,i,13%,14%,-27
CCCCN(CCCC)c1ccc(/C=C2\C=Cc3ccccc32)cc1,4%,·,·,·,-10%,·
Cc1cc(C)nc(N2CCC(C(=O)N3CCN(c4cc(Cl)ccc4C)CC3)CC2)n1,?,115,i,-25%,6%,65*
CC(=O)c1ccc(N2CCN(C(=O)CCS(=O)(=O)c3ccc4c(c3)oc(=O)n4C)CC2)cc1,4%,·,i,-1%,18%,7
O=S(=O)(c1cnc(Cl)c(Br)c1)N1CCc2ccccc21,?,-53*,?,?,-40%,-10
CCOc1ccc(CN(C)c2nc(-c3cccnc3)nc3ccccc23)cc1OC,?,9,?,19µM*,-29%,1
Cc1cccc(Oc2ccc(NC(=O)c3ccccc3C(=O)O)cc2)c1C,3%,5,i,4%,-11%,1
CCN1CCCC1CN (stereo unspecified),·,·,i,2%,·,·
CC(=O)NC(c1ccc(C)cc1)c1cc(Cl)c2cccnc2c1O (stereo unspecified),?,-79*,i,11µM*,-23%,-15
CC1(C)[C@@H](OC(=O)CCC(=O)O)CC[C@]2(C)[C@H]3C(=O)C=C4[C@@H]5C[C@@](C)(C(=O)O)CC[C@]5(C)CC[C@@]4(C)[C@]3(C)CC[C@@H]12,·,·,i,7%,·,-5
Cc1ccc(NC(=O)C2CCCN(S(=O)(=O)c3ccc4c(c3)CCCC(=O)N4)C2)cc1Cl (stereo unspecified),?,·,?,?,-21%,6
Cc1ccccc1NC(=O)CCS(=O)(=O)c1ccc(Br)s1,-2%,-8,i,-4%,18%,-5
CCO[C@@H]1OC(C(=O)N2CCOCC2)=C[C@H](c2ccccc2)[C@H]1CCCO,5%,-65*,i,-7%,6%,-1
Cc1ccc(S(=O)(=O)NCCc2csc(-c3ccc(Cl)cc3)n2)cc1,11µM*,·,i,?,-36%,1
O=C(CSc1cccc2cccnc12)Nc1cccc(S(=O)(=O)N2CCOCC2)c1,0%,-4,i,-22%,-25%,6
CN(C)CCNC(=O)CN1N=C(c2ccccc2)CCC1=O,-2%,·,·,·,-22%,-14
COC1(OC)C=CC(=O)C=C1NC(=O)c1ccccc1OC(C)=O,11µM*,·,14µM*,18µM*,-4%,·
N#CC1=C(SCC(=O)NC23CC4CC(CC(C4)C2)C3)NC(=O)C(C#N)C12CCCCC2 (stereo unspecified),11µM*,40,?,?,-26%,18
O=C(CCCc1ccccc1)Nc1ccnn1C1CCN(Cc2ccccc2)CC1,-1%,-3,i,-19%,7%,-15
COc1cc(O)c(C(CCN2CCN(c3ccccc3)CC2)c2cc(OC)c(OC)c(OC)c2)c(OC)c1 (stereo unspecified),?,-137*,i,-8%,-6%,-72
O=S(=O)(/N=C(/c1ccccc1)N1CCOCC1)c1ccc(Br)cc1,-1%,5,i,-4%,1%,1
O=C(NNC(=O)c1ccccc1-c1ccccc1C(=O)O)c1ccccc1,19%,5,i,8%,0%,1
